Test results as given in PubChem BioAssay AID1159580 (chemical genetic matrix, 2015).
“And” between values parts separate entries of the source, which are not always exact repeats. Identical values can stand only once. Screen size: about 5,500 compounds; about 2,000 (36%) were called active. Roughly 18% stayed inconclusive and do not appear here. Cut-off read from the data, not from the text of the source: active = normalized growth mostly below about 0.91 (no sharp cut-off); inconclusive = no clear call, values can overlap the other calls; inactive = mostly above about 0.92. The list shows a part of the results.

Test: chemical genetic growth profiling, strain panel (AID 1159580);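 note: tested at 20 µM; growth read once vehicle control cultures reached saturation at 30 °C; 1 = growth at the plate median or of vehicle wells; lower values mean less growth of the strain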
Details: S. cerevisiae deletion strains, growth OD

Measured: normalized growth

C[C@H]1C(=O)O[C@@H]2CCN3CC=C(COC(=O)[C@](C)(O)[C@]1(C)O)[C@H]23
inactive: locus YAL021C, strain ccr4, hits give low values 1 | locus YAL026C, strain drs2, hits give low values 0.991 | locus YAL030W, strain snc1, hits give low values 0.989 | locus YBL061C, strain skt5, hits give low values 0.995 | locus YBR009C, strain hhf1, hits give low values 0.993 | locus YBR021W, strain FUR4, hits give low values 0.978 | locus YBR023C, strain chs3, hits give low values 0.995 | locus YBR171W, strain sec66, hits give low values 0.987 | locus YBR229C, strain ROT2, hits give low values 0.989 | locus YBR231C, strain swc5, hits give low values 0.984 | locus YBR279W, strain paf1, hits give low values 0.99 | locus YCL011C, strain gbp2, hits give low values 0.997 | locus YCL016C, strain dcc1, hits give low values 0.999 | locus YCL029C, strain bik1, hits give low values 0.99 | locus YCL069W, strain vba3, hits give low values 0.995 | locus YCR088W, strain abp1, hits give low values 0.992 | locus YDL005C, strain med2, hits give low values 0.992 | locus YDL035C, strain GPR1, hits give low values 0.999 | locus YDL040C, strain nat1, hits give low values 0.991 | locus YDL074C, strain BRE1, hits give low values 1.02 | locus YDL101C, strain DUN1, hits give low values 0.99 | locus YDL134C, strain PPH21, hits give low values 0.968 | locus YDL185W, strain tfp1, hits give low values 0.984 | locus YDL192W, strain arf1, hits give low values 0.981 | locus YDR001C, strain nth1, hits give low values 0.99 | locus YDR069C, strain doa4, hits give low values 0.99 | locus YDR101C, strain arx1, hits give low values 0.994 | locus YDR137W, strain rgp1, hits give low values 0.972 | locus YDR159W, strain sac3, hits give low values 0.984 | locus YDR162C, strain NBP2, hits give low values 0.996 | locus YDR195W, strain ref2 0.945 | locus YDR297W, strain sur2, hits give low values 0.998 | locus YDR318W, strain mcm21, hits give low values 0.996 | locus YDR334W, strain swr1, hits give low values 0.995 | locus YDR335W, strain msn5, hits give low values 0.989 | locus YDR388W, hits give low values 0.997 | locus YDR392W, strain spt3, hits give low values 0.995 | locus YDR502C, strain sam2, hits give low values 0.99 | locus YEL003W, strain gim4, hits give low values 0.991 | locus YEL037C, strain rad23, hits give low values 0.996 | locus YEL061C, strain CIN8 (second series), hits give low values 0.99 | locus YEL061C, strain CIN8, hits give low values 0.995 | locus YER015W, strain faa2, hits give low values 0.998 | locus YER016W, strain bim1, hits give low values 0.989 | locus YER110C, hits give low values 0.986 | locus YER111C, strain swi4, hits give low values 0.969 | locus YER155C, strain BEM2 (second series), hits give low values 0.937 | locus YER155C, strain BEM2, hits give low values 0.988 | locus YER167W, strain BCK2, hits give low values 0.982 | locus YFR010W, strain ubp6, hits give low values 0.99 | locus YGL078C, strain dbp3, hits give low values 0.988 | locus YGL086W, strain mad1, hits give low values 1.01 | locus YGL167C, strain pmr1, hits give low values 0.994 | locus YGL173C, strain kem1, hits give low values 0.994 | locus YGL227W, strain vid30, hits give low values 0.982 | locus YGL240W, strain doc1, hits give low values 0.987 | locus YGL248W, strain PDE1, hits give low values 0.997 | locus YGL253W, strain hxk2, hits give low values 0.994 | locus YGR135W, strain pre9, hits give low values 0.987 | locus YGR229C, strain SMI1, hits give low values 1 | locus YGR252W, strain gcn5, hits give low values 0.98 | locus YHR013C, strain ard1, hits give low values 1 | locus YHR027C, strain rpn1, hits give low values 0.991 | locus YHR030C, strain SLT2, hits give low values 0.986 and 0.998 | locus YHR079C, strain IRE1 (second series), hits give low values 0.994 | locus YHR079C, strain IRE1, hits give low values 0.985 | locus YHR094C, strain hxt1, hits give low values 0.991 | locus YHR129C, strain ARP1, hits give low values 0.989 | locus YHR142W, strain chs7, hits give low values 1 | locus YHR200W, strain rpn10, hits give low values 0.991 | locus YIL066C, strain RNR3, hits give low values 0.992 | locus YIL073C, strain SPO22, hits give low values 0.969 | locus YIL125W, strain kgd1, hits give low values 0.995 | locus YIR030C, strain dcg1, hits give low values 0.99 | locus YJL092W, strain hpr5, hits give low values 0.97 | locus YJL095W, strain BCK1 (second series), hits give low values 0.984 | locus YJL095W, strain BCK1, hits give low values 1.02 and 1 | locus YJL115W, strain asf1, hits give low values 0.969 | locus YJL129C, strain trk1, hits give low values 0.968 | locus YJL134W, strain LCB3, hits give low values 0.994 | locus YJL154C, strain vps35, hits give low values 0.991 | locus YJL164C, strain tpk1, hits give low values 1.01 | locus YJL166W, strain qcr8, hits give low values 0.987 | locus YJL168C, strain set2, hits give low values 0.997 | locus YJL187C, strain SWE1 (second series), hits give low values 0.995 | locus YJL187C, strain SWE1, hits give low values 0.996 | locus YJR043C, strain POL32, hits give low values 1.01 | locus YJR066W, strain TOR1, hits give low values 0.944 | locus YKL009W, strain mrt4, hits give low values 0.983
